Results as given in the supplement of paper PMC8728848.
The sample as a whole holds a higher share of the strongest signals than the screen did.

What was measured:
Experiment in all cases: glycan array binding signal (z-score within array); higher = stronger binding
[1] = target: Neu5Ac(a2-3)[GalNAc(b1-4)]Gal(b1-4)Glc; conditions: glycan notation: IUPAC condensed, linker removed
Outline: (§1)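 The binding signal is a Z-score computed within each array. Data were drawn from 3228 arrays in the Consortium for Functional Glycomics database, restricted to those with a known protein sequence. Scores were averaged over arrays of the same protein sequence at different concentrations or buffers, and over linkers, and negative values can be taken as non-binding.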

[2] = target: Neu5Ac(a2-6)Gal(b1-4)GlcNAc(b1-2)Man(a1-3)[Neu5Ac(a2-6)Gal(b1-4)GlcNAc(b1-2)Man(a1-6)]Man(b1-4)GlcNAc(b1-4)GlcNAc; conditions: glycan notation: IUPAC condensed, linker removed
Outline: as §1

[3] = target: Neu5Gc(a2-3)Gal(b1-4)[Fuc(a1-4)]GlcNAc; conditions: glycan notation: IUPAC condensed, linker removed
Outline: as §1

Fuc(a1-2)Gal(b1-4)GlcNAc = conditions: glycan notation: IUPAC condensed, linker removed
Outline: as §1

[4] = target: Gal(b1-3)GalNAc(b1-4)[Neu5Ac(a2-3)]Gal(b1-4)Glc; conditions: glycan notation: IUPAC condensed, linker removed
Outline: as §1

[5] = target: Gal(b1-3)[Fuc(a1-4)]GlcNAc; conditions: glycan notation: IUPAC condensed, linker removed
Outline: as §1

[6] = target: Gal(b1-3)[GlcNAc(b1-6)]GalNAc; conditions: glycan notation: IUPAC condensed, linker removed
Outline: as §1

[7] = target: Gal(b1-4)GlcNAc(b1-3)Gal(b1-4)GlcNAc(b1-3)Gal(b1-4)GlcNAc; conditions: glycan notation: IUPAC condensed, linker removed
Outline: as §1

[8] = target: Gal(b1-4)GlcNAc(b1-6)[Gal(b1-3)]GalNAc; conditions: glycan notation: IUPAC condensed, linker removed
Outline: as §1

Gal3S(b1-4)Glc6S = conditions: glycan notation: IUPAC condensed, linker removed
Outline: as §1

Gal3S(b1-4)GlcNAc6S = conditions: glycan notation: IUPAC condensed, linker removed
Outline: as §1

Gal3S6S(b1-4)GlcNAc = conditions: glycan notation: IUPAC condensed, linker removed
Outline: as §1

Gal3S6S(b1-4)GlcNAc6S = conditions: glycan notation: IUPAC condensed, linker removed
Outline: as §1

Gal6S(b1-4)Glc6S = conditions: glycan notation: IUPAC condensed, linker removed
Outline: as §1

[9] = target: GlcNAc(b1-6)Gal(b1-4)GlcNAc; conditions: glycan notation: IUPAC condensed, linker removed
Outline: as §1

[10] = target: Man(a1-2)Man(a1-2)Man(a1-3)Man; conditions: glycan notation: IUPAC condensed, linker removed
Outline: as §1

[11] = target: Neu5Ac(a2-3)Gal(b1-3)GlcNAc6S; conditions: glycan notation: IUPAC condensed, linker removed
Outline: as §1

[12] = target: Neu5Ac(a2-3)Gal(b1-4)GlcNAc; conditions: glycan notation: IUPAC condensed, linker removed
Outline: as §1

[13] = target: Neu5Ac(a2-3)Gal(b1-4)[Fuc(a1-3)]GlcNAc(b1-3)Gal(b1-4)GlcNAc; conditions: glycan notation: IUPAC condensed, linker removed
Outline: as §1

[14] = target: Neu5Ac(a2-3)[Neu5Ac(a2-6)]GalNAc; conditions: glycan notation: IUPAC condensed, linker removed
Outline: as §1

Neu5Ac(a2-8)Neu5Ac = conditions: glycan notation: IUPAC condensed, linker removed
Outline: as §1

[15] = target: Fuc(a1-2)[Gal(a1-3)]Gal(b1-3)GlcNAc; conditions: glycan notation: IUPAC condensed, linker removed; mutation: A146Q
Outline: as §1

[16] = target: Fuc(a1-2)[Gal(a1-3)]Gal(b1-3)GlcNAc(b1-2)Man(a1-3)[Fuc(a1-2)[Gal(a1-3)]Gal(b1-3)GlcNAc(b1-2)Man(a1-6)]Man(b1-4)GlcNAc(b1-4)GlcNAc; conditions: glycan notation: IUPAC condensed, linker removed; mutation: A146Q
Outline: as §1

[17] = target: Fuc(a1-2)[Gal(a1-3)]Gal(b1-4)Glc; conditions: glycan notation: IUPAC condensed, linker removed; mutation: A146Q
Outline: as §1

[18] = target: Fuc(a1-2)[Gal(a1-3)]Gal(b1-4)GlcNAc; conditions: glycan notation: IUPAC condensed, linker removed; mutation: A146Q
Outline: as §1

[19] = target: Fuc(a1-2)[Gal(a1-3)]Gal(b1-4)GlcNAc(b1-2)Man(a1-3)[Fuc(a1-2)[Gal(a1-3)]Gal(b1-4)GlcNAc(b1-2)Man(a1-6)]Man(b1-4)GlcNAc(b1-4)GlcNAc; conditions: glycan notation: IUPAC condensed, linker removed; mutation: A146Q
Outline: as §1

[20] = target: Fuc(a1-2)[GalNAc(a1-3)]Gal(b1-3)GalNAc(a1-3)[Fuc(a1-2)]Gal(b1-4)GlcNAc; conditions: glycan notation: IUPAC condensed, linker removed; mutation: A146Q
Outline: as §1

Fuc(a1-4)GlcNAc = conditions: glycan notation: IUPAC condensed, linker removed; mutation: A146Q
Outline: as §1

Gal(a1-3)Gal(b1-3)GlcNAc = conditions: glycan notation: IUPAC condensed, linker removed; mutation: A146Q
Outline: as §1

Gal(a1-6)Glc = conditions: glycan notation: IUPAC condensed, linker removed; mutation: A146Q
Outline: as §1

[21] = target: Gal(b1-3)Gal(b1-4)GlcNAc(b1-2)Man(a1-3)[Gal(b1-3)Gal(b1-4)GlcNAc(b1-2)Man(a1-6)]Man(b1-4)GlcNAc(b1-4)GlcNAc; conditions: glycan notation: IUPAC condensed, linker removed; mutation: A146Q
Outline: as §1

Gal(b1-4)GlcNAc = conditions: glycan notation: IUPAC condensed, linker removed; mutation: A146Q
Outline: as §1

[22] = target: Gal(b1-4)GlcNAc(b1-2)Man(a1-3)Man(b1-4)GlcNAc(b1-4)GlcNAc; conditions: glycan notation: IUPAC condensed, linker removed; mutation: A146Q
Outline: as §1

[23] = target: Gal(b1-4)GlcNAc(b1-2)Man(a1-3)[Man(a1-6)]Man(b1-4)GlcNAc(b1-4)GlcNAc; conditions: glycan notation: IUPAC condensed, linker removed; mutation: A146Q
Outline: as §1

[24] = target: Gal(b1-4)GlcNAc(b1-3)GalNAc; conditions: glycan notation: IUPAC condensed, linker removed; mutation: A146Q
Outline: as §1

[25] = target: Gal(b1-4)GlcNAc(b1-3)[GlcNAc(b1-6)]Gal(b1-4)GlcNAc; conditions: glycan notation: IUPAC condensed, linker removed; mutation: A146Q
Outline: as §1

Gal6S(b1-4)GlcNAc6S = conditions: glycan notation: IUPAC condensed, linker removed; mutation: A146Q
Outline: as §1

[26] = target: GlcNAc(a1-4)Gal(b1-4)GlcNAc(b1-3)Gal(b1-4)GlcNAc(b1-3)Gal(b1-4)GlcNAc; conditions: glycan notation: IUPAC condensed, linker removed; mutation: A146Q
Outline: as §1

GlcNAc(b1-4)GlcNAc = conditions: glycan notation: IUPAC condensed, linker removed; mutation: A146Q
Outline: as §1

[27] = target: Kdn(a2-3)Gal(b1-4)[Fuc(a1-3)]GlcNAc; conditions: glycan notation: IUPAC condensed, linker removed; mutation: A146Q
Outline: as §1

[28] = target: Man(a1-2)Man(a1-2)Man(a1-6)[Man(a1-3)]Man; conditions: glycan notation: IUPAC condensed, linker removed; mutation: A146Q
Outline: as §1

Man(a1-2)Man(a1-3)Man = conditions: glycan notation: IUPAC condensed, linker removed; mutation: A146Q
Outline: as §1

[29] = target: Man(a1-2)Man(a1-3)[Man(a1-2)Man(a1-6)]Man(a1-6)[Man(a1-2)Man(a1-2)Man(a1-3)]Man(b1-4)GlcNAc(b1-4)GlcNAc; conditions: glycan notation: IUPAC condensed, linker removed; mutation: A146Q
Outline: as §1

[30] = target: Neu5Ac(a2-3)Gal(b1-3)[Fuc(a1-4)]GlcNAc(b1-3)Gal(b1-4)[Fuc(a1-3)]GlcNAc; conditions: glycan notation: IUPAC condensed, linker removed; mutation: A146Q
Outline: as §1

[31] = target: Neu5Ac(a2-3)Gal(b1-4)[Fuc(a1-3)]GlcNAc6S; conditions: glycan notation: IUPAC condensed, linker removed; mutation: A146Q
Outline: as §1

[32] = target: Neu5Ac(a2-6)Gal(b1-4)GlcNAc(b1-2)Man(a1-6)[Man(a1-3)]Man(b1-4)GlcNAc(b1-4)GlcNAc; conditions: glycan notation: IUPAC condensed, linker removed; mutation: A146Q
Outline: as §1

[33] = target: Neu5Ac(a2-6)Gal(b1-4)GlcNAc(b1-3)Gal(b1-4)GlcNAc(b1-3)Gal(b1-4)GlcNAc; conditions: glycan notation: IUPAC condensed, linker removed; mutation: A146Q
Outline: as §1

B1: LEA (Lycopersicon esculentum) (protein)
chain: NEVFDVPMNETIGVESINASVGGYPRCGAQGDGGNCPSGMCCSVWGWCGKTYGYCAPQNCQKQCPAPYPEGRCGWQADGKSCPNGKCCSYGGWCGTTSDYCARQNCQKQCILPSPPPPPPPPPGFPRPECGLQKNGERCTKPGECCSIWGLCGATYKYCDPQHCQKQCSAPFPPGRCGWQADGRPCPTGQCCSFSGWCGTTSAHCTYPQCVSQCNDPRFPSSLNNRIQSFML
- glycan array binding signal (z-score) [1]: -0.536
- glycan array binding signal (z-score) [2]: -0.502
- glycan array binding signal (z-score) [3]: -0.041

B2: TREM-2 (Mus musculus), Q99NH8 (protein)
chain: MGPLHQFLLLLITALSQALNTTVLQGMAGQSLRVSCTYDALKHWGRRKAWCRQLGEEGPCQRVVSTHGVWLLAFLKKRNGSTVIADDTLAGTVTITLKNLQAGDAGLYQCQSLRGREAEVLQKVLVEVLEDPLDDQDAGDLWVPEESSSFEGAQVEHSTSRNQETSFPPTSILLLLACVLLSKFLAASILWAVARGRQKPGTPVVRGLDCGQDAGHQLQILTGPGGT
- glycan array binding signal (z-score) (Fuc(a1-2)Gal(b1-4)GlcNAc): -0.407
- glycan array binding signal (z-score) [4]: -0.342
- glycan array binding signal (z-score) [5]: -0.368
- glycan array binding signal (z-score) [6]: -0.349
- glycan array binding signal (z-score) [7]: -0.287
- glycan array binding signal (z-score) [8]: -0.354
- glycan array binding signal (z-score) (Gal3S(b1-4)Glc6S): 4.24
- glycan array binding signal (z-score) (Gal3S(b1-4)GlcNAc6S): 4.02
- glycan array binding signal (z-score) (Gal3S6S(b1-4)GlcNAc): 4.4
- glycan array binding signal (z-score) (Gal3S6S(b1-4)GlcNAc6S): 4.74
- glycan array binding signal (z-score) (Gal6S(b1-4)Glc6S): 3.17
- glycan array binding signal (z-score) [9]: -0.382
- glycan array binding signal (z-score) [10]: -0.305
- glycan array binding signal (z-score) [11]: -0.078
- glycan array binding signal (z-score) [12]: -0.391
- glycan array binding signal (z-score) [13]: -0.043
- glycan array binding signal (z-score) [1]: -0.373
- glycan array binding signal (z-score) [14]: 0.289
- glycan array binding signal (z-score) (Neu5Ac(a2-8)Neu5Ac): -0.304

B3: Gal 3 (Homo sapiens), P17931 (protein)
chain: MADNFSLHDALSGSGNPNPQGWPGAWGNQPAGAGGYPGASYPGAYPGQAPPGAYPGQAPPGAYHGAPGAYPGAPAPGVYPGPPSGPGAYPSSGQPSAPGAYPATGPYGAPAGPLIVPYNLPLPGGVVPRMLITILGTVKPNANRIQLDFQRGNDVAFHFNPRFNENNRRVIVCNTKLDNNWGREERQSVFPFESGKPFKIQVLVEPDHFKVAVNDAHLLQYNHRVKKLNEISKLGISGDIDLTSASYTMI
- glycan array binding signal (z-score) (Fuc(a1-2)Gal(b1-4)GlcNAc; mutation: A146Q): 0.166
- glycan array binding signal (z-score) [15]: 3.36
- glycan array binding signal (z-score) [16]: 9.93
- glycan array binding signal (z-score) [17]: 2.81
- glycan array binding signal (z-score) [18]: 3.94
- glycan array binding signal (z-score) [19]: 10.3
- glycan array binding signal (z-score) [20]: -0.199
- glycan array binding signal (z-score) (Fuc(a1-4)GlcNAc): -0.12
- glycan array binding signal (z-score) (Gal(a1-3)Gal(b1-3)GlcNAc): -0.087
- glycan array binding signal (z-score) (Gal(a1-6)Glc): -0.188
- glycan array binding signal (z-score) [21]: 10.2
- glycan array binding signal (z-score) (Gal(b1-4)GlcNAc): -0.196
- glycan array binding signal (z-score) [22]: -0.083
- glycan array binding signal (z-score) [23]: -0.181
- glycan array binding signal (z-score) ([7]; mutation: A146Q): 3.5
- glycan array binding signal (z-score) [24]: -0.187
- glycan array binding signal (z-score) [25]: 0.13
- glycan array binding signal (z-score) (Gal3S(b1-4)GlcNAc6S; mutation: A146Q): 0.851
- glycan array binding signal (z-score) (Gal6S(b1-4)GlcNAc6S): -0.192
- glycan array binding signal (z-score) [26]: 2.23
- glycan array binding signal (z-score) (GlcNAc(b1-4)GlcNAc): -0.132
- glycan array binding signal (z-score) [27]: -0.201
- glycan array binding signal (z-score) ([10]; mutation: A146Q): -0.186
- glycan array binding signal (z-score) [28]: -0.177
- glycan array binding signal (z-score) (Man(a1-2)Man(a1-3)Man): -0.199
- glycan array binding signal (z-score) [29]: -0.15
- glycan array binding signal (z-score) [30]: -0.2
- glycan array binding signal (z-score) [31]: -0.188
- glycan array binding signal (z-score) [32]: -0.197
- glycan array binding signal (z-score) [33]: 1.65
